# Measurements published in PubChem BioAssay AID449762 (Southern Research Specialized Biocontainment Screening …, 2010).
# Among all 330,000 compounds or so, about 1,900 (0.58%) were called active. Roughly 4% stayed inconclusive and do not appear here. Not all results are given here. Results with a measured potency or affinity are listed apart. A number with no mark means an inactive call. No stated cut-off is given here; in the data, inconclusive means inhibition above about 70% without an active follow-up result; inactive means below that.
# Experiment: M. tuberculosis growth inhibition, HTS (AID 449762);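 further: bacterial growth assessed after seven days of incubation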
# Conditions: M. tuberculosis H37Rv growth inhibition, 7H9 media; at 25 µM; stronger effect = higher value
row,SMILES,inhibition
1,O=C(CCn1cnnn1)Nc1ccc(Cl)cc1Cl,-5.53%
2,O=C(CN1CCCC1)Nc1ccc([N+](=O)[O-])cc1,4.32%
3,O=C(CN1CCCCC1)Nc1nnc(-c2ccccc2)s1,5.25%
4,O=C(OCC(=O)N1CCCC1)c1ccc(Cl)c([N+](=O)[O-])c1,-6.77%
5,COc1ccccc1N1CCN(c2ccc(Cl)nn2)CC1,0.36%
6,COc1ccccc1N1CCN(c2ccc3ccccc3n2)CC1,1.84%
7,CCCNC(=O)NC(=O)COC(=O)c1cccc(NS(=O)(=O)c2ccc(F)c(F)c2)c1,5.38%
8,CC1(C2CC2)NC(=O)N(CC(=O)N2CCN(c3ccccc3)CC2)C1=O (configuration not stated),-0.6%
9,Nc1nc(-c2ccco2)nn1C(=O)CCc1ccccc1,6.17%
10,CC(=O)c1ccc(NC(=O)C2=CC(c3cccs3)=NS(=O)(=O)N2C)cc1,2.16%
11,O=c1[nH]c(Nc2ccccc2)cc2ccccc12,0.07%
12,NS(=O)(=O)c1ccc(NC2=CC(=O)C(=O)c3ccccc32)cc1,11.2%
13,CC(=O)Nc1ccc(NC2=CC(=O)c3ccccc3C2=O)cc1,3.89%
14,O=c1[nH]c(Nc2ccc(F)cc2)cc2ccccc12,-14.1%
15,COC(=O)CN(c1ccc(C)cc1)S(=O)(=O)c1c(C)[nH]c(=O)[nH]c1=O,-6.71%
16,C=CCSc1nnc(NC(=O)c2ccc(N3CCCC3=O)cc2)s1,-1.46%
17,C=CC[C@H](CC(=O)NCCO)C(=O)NC[C@@H](OC(=O)[C@@H](CC=C)CC(=O)OC(C)(C)C)c1ccccc1,-4.9%
18,Cc1ccc(S(=O)(=O)N2CCN(c3ccc(C(F)(F)F)cc3[N+](=O)[O-])CC2)cc1,16%
19,Cc1cc(N2CCN(c3ccc([N+](=O)[O-])c4cccnc34)CC2)c2ccccc2n1,-7.93%

row,SMILES,inhibition
1,CCC1(CC)C(=O)N(Cc2ccccc2)C(=O)N(Cc2ccccc2)C1=O,-1.75%
2,CCN(c1ccccc1)S(=O)(=O)c1ccc(OC)c(NC(=O)Cc2ccccc2OC)c1,-3.76%
3,CCN(CCNC(=O)C1CC(=O)N(CCc2ccccc2)C1)c1ccccc1 (configuration not stated),-5.61%
4,CCOc1ccc(/C=N/NC(=S)NC2CC3CC2C2C=CCC32)cc1 (configuration not stated),7.16%
5,COc1cccc(/C=N/NC(=S)NC2CC3CC2C2C=CCC32)c1O (configuration not stated),-6.6%
6,CC1CCCCC12NC(=O)N(CC(=O)NNC(=O)c1ccc(Br)cc1)C2=O (configuration not stated),1.45%
7,CCSc1nnc(NC(=O)CSC2=NN3CCCC(=O)N=C3S2)s1,2.54%
8,CN(c1cccc(NC(=O)Cc2ccccc2)c1)S(C)(=O)=O,5.18%
9,O=C(NC(C(=O)N/N=C/c1ccccc1)c1n[nH]c(=O)c2ccccc12)c1ccccc1 (configuration not stated),2.9%
10,O=C(NC(C(=O)N/N=C/c1ccncc1)c1n[nH]c(=O)c2ccccc12)c1ccccc1 (configuration not stated),2.1%
11,COc1ccc(CC(=O)Nc2ccccc2N2CCCC2)cc1,0.8%
12,Cc1ccc(C2CC(=O)C=C(O)C2)cc1 (configuration not stated),9.89%
13,COc1ccc(CNC(=O)NCCc2c[nH]c3ccccc23)cc1,9.15%
14,CSc1ccccc1NC(=O)COc1nsnc1N1CCOCC1,2.19%
15,Cc1cccc(NC(=O)CSc2nc(N)c(NC(=O)c3ccccc3F)c(=O)[nH]2)c1,-17.1%
16,COC(=O)c1ccc2[nH]c(C(C)(C)O)c(C)c2c1,-3.19%
17,COc1ccc(C2=NN3C(C2)c2ccccc2OC3c2cccs2)cc1 (configuration not stated),-3.24%
18,c1ccc(C2Oc3ccccc3C3CC(c4cccs4)=NN32)cc1 (configuration not stated),-7.12%
19,COC(=O)COc1cc(=O)oc2ccc(NS(=O)(=O)c3ccccc3)cc12,11.6%

row,SMILES,inhibition
1,Cn1cc(C(=O)c2cccc(Cl)c2Cl)cc1C#N,-7.62%
2,Cc1ccc([N+](=O)[O-])cc1N(CC(=O)NC1CCCC1)S(C)(=O)=O,-1.93%
3,COc1ccc(C)cc1NS(=O)(=O)c1ccc(NC(=O)CN(c2cc([N+](=O)[O-])ccc2C)S(C)(=O)=O)cc1,0.68%
4,CCN1CCN(C(c2cc(OC)c(OC)c(OC)c2)c2nnnn2C(C)C)CC1 (configuration not stated),-6.3%
5,CCN1C(=NCCc2ccc([N+](=O)[O-])cc2)N[C@@H](c2ccccc2)[C@H](C(=O)OC)[C@H]1C,-8.81%
6,CCN1C(=NCCc2cccnc2)N[C@@H](c2ccccc2)[C@H](C(=O)OC)[C@H]1C,-0.82%
7,COc1ccc(Nc2oc(-c3ccccc3)nc2C#N)cc1,-0.48%
8,FC(F)(F)c1ccc(-n2cnc3ccccc32)nc1,-0.78%
9,COC(=O)c1ccc(N2CCN(c3ccccc3)CC2)nc1,-3.88%
10,Cc1c(Nc2nc(-c3ccccc3)cs2)c(=O)n(-c2ccccc2)n1C,0.86%
11,CCOC(=O)c1c(NC(=O)c2cc3n(n2)C(C(F)(F)F)CC(c2ccccc2)N3)sc(C)c1C (configuration not stated),-4.24%
12,O=C(C(c1ccccc1)c1ccccc1)N1CCN(CCN2C(=O)c3cccc4cccc(c34)C2=O)CC1,-9.17%
13,CC(C)(C)C(=O)N1CCN(CCN2C(=O)c3cccc4cccc(c34)C2=O)CC1,-4.28%
14,O=C(OCC#CCSc1nnc(-c2cccc3ccccc23)o1)c1ccc2ccccc2c1,8.92%
15,O=C(OCC#CCSc1nnc(-c2cccc3ccccc23)o1)c1cc2ccccc2o1,36.1%
16,CN1CCN(S(=O)(=O)c2ccc(SCCOc3ccccc3)nc2)CC1,-0.98%
17,CN1CCN(S(=O)(=O)c2ccc(SCCOc3ccc(Cl)cc3)nc2)CC1,-1.28%
18,Cc1c(S(=O)(=O)N2CCCCC2)c(=O)n(C)c(=O)n1C,-9.81%
19,CN1C(=O)N(C)C2(c3ccccc3)N(C(C)(C)C)C(=O)NC12c1ccccc1 (configuration not stated),-0.92%
